Compounds with a hit are over-represented: about 2.7% of the library has one in this group of screens.
Tau fibril ThT – inhibitors of human tau fibril formation, thioflavin T binding; Potency, µM (doses to about 57.4 µM), hits mostly inhibitors; recombinant tau K18 P301L, heparin-induced fibrillization, ThT fluorescence; P10636; actives 2.1% (n = 270,000); note: nearly all actives have a fitted effect of over 55% in size
Target sequence (P10636 561-689 P618L limits assumed): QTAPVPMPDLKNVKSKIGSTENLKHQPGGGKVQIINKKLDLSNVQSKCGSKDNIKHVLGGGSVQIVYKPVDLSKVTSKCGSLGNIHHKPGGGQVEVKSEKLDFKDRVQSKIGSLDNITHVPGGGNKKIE
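Fibril formation assay: tau K18 P301L at 15 uM with trace Alexa 594 label, heparin inducer 20 uM, pH 7 sodium acetate buffer, 37 C for 6 hr; endpoint ThT signal.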
Tau fluor cs – counter-screen for tau fibril formation inhibitors; tau K18 P301L Alexa594 fluorescence, heparin fibrillization; Potency, µM (highest dose often 57.7 µM); actives 0.93% (n = 280,000); note: nearly all actives have a fitted effect of over 55% in size
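Human tau K18 P301L (15 uM unlabeled, 0.24 uM Alexa 594-labeled) in 100 mM sodium acetate pH 7 with 20 uM heparin, 6 hr at 37 C. ThT 30 uM added, 1 hr ambient; Alexa 594 FP and total fluorescence read at 555/632 nm.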
Tau FP inhib – tau fibrillization inhibition (FP) | P10636 | K18 P301L tau heparin fibrillization, Alexa594 FP, 6 h | AID 1468 | Potency, µM (highest dose often 57.7 µM), actives largely listed as inhibitors | actives 0.39% (n = 280,000); note: nearly all actives have a fitted effect of over 55% in size
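K18 P301L tau (15 uM unlabeled/0.24 uM Alexa 594-labeled, final) + compound + heparin 20 uM final; 100 mM NaOAc pH 7; 6 hr 37 C; ThT 30 uM final added, 1 hr RT; FP ex 555/em 632 nm.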
Coupling enz – coupling enzyme interference in Giardia aldolase counter-screen; coupling enzyme system counterscreen, AmpLite Red fluorescence; activity change, negative = inhibition, % at 58.2 µM, hits read low; actives 0.67% (n = 290,000); in the data active = activity change below about -30%
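Counterscreen of the coupled detection system alone, without aldolase: glyceraldehyde-3-phosphate coupling enzymes plus AmpLite Red readout. Compounds at 57.5 uM final, 10 min RT preincubation, 20 min RT reaction, fluorescence 525/598 nm.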
A number is an active result; . = inactive; ? = inconclusive; / = no result given; [ ] = dose if it differs, or a comment. Unless noted, calls come from the whole dose curve; as a rule, active = well fitted curve in the direction sought with a large enough effect; inconclusive = small, poorly fitted or top-dose-only effect, or another doubt; inactive = no such curve, though single readings can be large; an effect the other way counts as inactive or inconclusive.

SMILES	Tau fibril ThT	Tau fluor cs	Tau FP inhib	Coupling enz
COC(=O)c1cc(=O)c(O)c2c(O)c(O)ccc2c1	3.55µM	?	7.94µM	-30.6
CCOC(=O)C1=C(CSc2nc3c(cc2C#N)CN(C)CC3)OC(N)=C(C#N)C1c1ccc(Cl)cc1 (stereo not drawn)	20µM	?	.	.
CCOC(=O)c1c(C)c(C(=O)Nc2ccc3c(c2)OCCO3)c(C)n1C	?	.	.	.
Fc1ccc(CSc2nc3ccccc3[nH]2)c2ccccc12	.	?	25.1µM	.
C=CCn1c(C)cc(-c2csc(N)n2)c1C	16µM	?	?	.
CCOc1ccc(CNC(=O)Cn2nc(C)n3cccc3c2=O)cc1	.	.	.	/
Cc1cccc(NC(=O)c2c(NC(=O)c3ccccc3)sc3c2CCC3)c1	.	.	.	/
CCOC(=O)OCC1OC(c2ccc(C(C)=O)cc2)C=CC1OC(=O)OCC (stereo not drawn)	.[11.5 µM]	.[11.6 µM]	.[11.6 µM]	.
CCOc1ccc(Br)cc1CNCCSc1nnnn1-c1ccccc1	.	.	.	/
C/C(=N\NC(=O)c1ccc(Br)cc1)C1C(=O)c2ccccc2C1=O	4µM	?	?	.
COc1cccc(C2C3=C(CCCC3=O)Nc3[nH]n(-c4ccccc4)c(=O)c32)c1 (stereo not drawn)	.	.	.	.
CC(C)(C)C1CCC2(CC1)C(C#N)=C(SCC(=O)Nc1ccccc1)NC(=O)C2C#N (stereo not drawn)	.	?	22µM	.
NCCNS(=O)(=O)c1cccc2cnccc12	.	.	.	.
CCCCNc1nc(Oc2ccc(OCC)nn2)nc(N2CCOCC2)n1	.	.	.	/
OC[C@@H]1[C@@H](c2ccc(Cl)cc2)C(c2cccc(Cl)c2)=NN1c1ccccc1	?	11.2µM[quencher]	?	.
CCCc1[nH]nc2c1C(c1ccc(OC)c(CSC3=NCCS3)c1)C(C#N)=C(N)O2 (stereo not drawn)	.	.	.	-40.7
CN(C)/N=C/C=C1\CCC/C(=C/c2cccs2)C1=O	0.631µM	.	.	.
C=CC1=C2C=C(C3CC3)N(C3CCCC3)C=C2C(=O)C(C)(OC(=O)c2ccco2)C1=O (stereo not drawn)	.[11.5 µM]	.[11.6 µM]	.[11.6 µM]	-42
COc1ccc(OC)c(/C=N/NC(=O)c2cc3c(OC)cc(OC)cc3[nH]2)c1	5µM	8.9µM[quencher]	?	.
C=CC1=C2C=C(C3CC3)N(C3CC3)C=C2C(=O)C(C)(OC(=O)c2ccco2)C1=O (stereo not drawn)	.[11.5 µM]	.[11.6 µM]	.[11.6 µM]	.
COc1ccc(-c2[nH]c(-c3cccc(OC)c3)nc2SCC(=O)Nc2ccc3c(c2)OCO3)cc1	?	6.31µM[quencher]	.	/
CCC1CN2CCC1CC2[C@@H](NC(=S)Nc1cc(C(F)(F)F)cc(C(F)(F)F)c1)c1cccc2ccc(OC)cc12 (stereo partly drawn)	.	.	?	.
CNC(=S)N(CCc1c(C)[nH]c2ccc(Cl)cc12)Cc1cccs1	.	15.8µM[quencher]	?	.
COc1cc(-c2ccc(N=Nc3ccc4c(S(=O)(=O)O)cc(S(=O)(=O)O)c(N)c4c3O)c(OC)c2)ccc1N=Nc1ccc2c(S(=O)(=O)O)cc(S(=O)(=O)O)c(N)c2c1O	1.6µM	1µM[quencher]	2.8µM	-57
CN1CCN(c2ncc3nc(-c4cc(F)cc(F)c4)c(=O)n(CCC#N)c3n2)CC1	/	/	/	.
SMILES	Tau fibril ThT	Tau fluor cs	Tau FP inhib	Coupling enz
COc1ccc2nc(NC(=O)c3nc(S(=O)(=O)Cc4ccccc4F)ncc3Cl)sc2c1	7.08µM	?	.	/
CCCCN(C)S(=O)(=O)c1cc(-c2nnc3c4ccccc4c(C)nn23)ccc1C	.	.	.	/
CC(=O)c1cccc(NC(=O)N2CCC(CN3CCCCC3)CC2)c1	.	.	.	/
O=C1/C(=C/c2ccc(N3CCOCC3)o2)SC(=Nc2ccccc2)N1CCc1c[nH]c2ccccc12	14µM	?	?	.
CC(/C=C1\SC(=S)N(C(C(=O)O)C(C)C)C1=O)=C\c1ccccc1 (stereo not drawn)	22.4µM	.	.	.
CCOCCCNC(=O)Cn1ncc2c([nH]c3ccccc32)c1=O	.	.	.	/
CC(/C=C1\SC(=S)N(NS(=O)(=O)c2ccc(C)cc2)C1=O)=C\c1ccccc1	11.2µM	.	?	.
O=C(O)COc1ccccc1C(Nc1ccccn1)c1cc(Cl)c2cccnc2c1O (stereo not drawn)	12.6µM	.	?	.
COc1cccc2[nH]c3ccccc3c(=O)c12	/	/	/	.
S=C(Nc1ccc2nccnc2c1)N1CCOCC1	25.1µM	.	?	-34.3
CCOc1ccc(-c2cc(C(=O)NCc3ccc(OCC)c(OC)c3)[nH]n2)cc1	.	.	.	/
COc1ccc(C(=O)/C=C/c2ccc(N3CCCCC3)c([N+](=O)[O-])c2)c(OC)c1	3.98µM	?	.	.
CCN(C(=O)Cc1c(C(=O)O)n(CC)c2ccccc12)c1cccc(C(F)(F)F)c1	/	/	/	.
CCOC(=O)c1ccc(NC(=O)c2cn(-c3ccccc3)nc2-c2ccc(C)cc2)cc1	.	?	8.9µM	/
Cc1ccc(OCC(=O)N(Cc2ccc(N(C)C)cc2)CC2CCCO2)cc1C (stereo not drawn)	.	.	.	/
Cn1cnc(S(=O)(=O)Nc2ccc(OC(F)(F)F)cc2)c1	.	.	.	.
CCC(C)(C(=O)NC1CCCC1)N(Cc1cccs1)C(=O)c1ccccn1 (stereo not drawn)	.	.	.	-38
Cc1ccc(C(C)C)cc1NC(=O)Nc1ccc([N+](=O)[O-])cc1	?	7.94µM[quencher]	31.6µM	.
Cc1ccc2c(CN3CCN(c4ccc(Cl)cc4)CC3)cc(=O)oc2c1	.	.	.	/
CCCCN(CC)CCNC(=O)C1CCCN(c2ncnc3onc(C)c23)C1 (stereo not drawn)	.	.	.	/
CO[C@@H]1COC(=O)CC=C[C@@H](C)[C@@H]2C=C[C@H](O)[C@@H](COC(=O)[C@H](C)NC(=O)CC=C[C@H]1C)O2	.[11.5 µM]	.[11.6 µM]	.[11.6 µM]	.
COc1cc(/C=N/Nc2nc3ccccc3s2)cc([N+](=O)[O-])c1O	1.8µM	14µM[quencher]	.	.
CN(C)c1ccc(/C=C/C(=O)c2ccc3c(c2)OCCO3)cc1[N+](=O)[O-]	3.55µM	?	.	.
O=C(NCCc1ccccc1)c1cnc2sc(N3CCCCCC3)nn2c1=O	.	.	.	/
Cc1c([N+](=O)[O-])cc(C(=O)Nc2ccc(Cc3ccncc3)cc2)cc1[N+](=O)[O-]	.	?	.	.
SMILES	Tau fibril ThT	Tau fluor cs	Tau FP inhib	Coupling enz
O=C1Nc2ccc(NS(=O)(=O)c3cccs3)c3cccc1c23	?	.	.	-56
COc1ccc(N=C2S/C(=C\c3ccc(OC(C)C(=O)O)c(OC)c3)C(=O)N2CCc2c[nH]c3ccccc23)cc1 (stereo not drawn)	28µM	?	.	.
N#Cc1c(Nc2ccccc2C(F)(F)F)s[nH]c1=O	15.8µM	.	28.2µM	.
COc1ccccc1N1CCN(C2=Nc3cccc4cccc2c34)CC1	?	.	.	.
COC(=O)N/N=C/c1cc(N=Nc2ccccc2Cl)ccc1O	1.58µM	?	.	.
COc1ccc(Nc2cc(C(=O)NCCCN(C)Cc3ccccc3)c3ccccc3n2)cc1	?	12.6µM[quencher]	?	/
Cc1cc(Nc2cccc(Cl)c2)nc2ccc(NC(=O)Cc3cccc(C(F)(F)F)c3)cc12	?	3.98µM[quencher]	?	/
CC(C)OC(=O)c1cc2c(OC[C@@H](O)CNC(C)(C)C)cccc2[nH]1	.	.	.	.
CC(=O)Nc1cccc(C(=O)OC(C(=O)c2ccc(C)cc2)c2ccccc2)c1 (stereo not drawn)	.	?	14µM	/

Assay outcomes deposited in PubChem by National Center for Advancing Translational Sciences (NCATS).
